Experimental findings from PubChem BioAssay are described below.

Calls of active or inactive are those of the source. Unless noted, the rule behind the calls is not given here.

Assay [1] is described as follows: compounds binding Alexa647 anti-His antibody – biochemical, small-molecule microarray, 635 nm fluorescence, artefact control for SMM control protein annotation, primary screen (AID 1128).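 Note: score merges feature fluorescence with signal-to-noise for each printed compound spot.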 Particulars: higher = more signal.
Assay [2] has as its system Human papillomavirus type 1a E7 protein (residues 1-88). In words: HPV1a E7 small-molecule binders, primary screen, biochemical, small-molecule microarray, residues 1-88, 635 nm (AID 1129). Particulars: small-molecule microarray binding, fluorescence 635 nm; higher = more signal.
The target in assay [3] is Focal adhesion kinase 1 (Homo sapiens) (UniProt Q05397). In words: PTK2 protein binding on printed compound slides – biochemical, small-molecule microarray, 635/667 nm fluorescence, BSA, DTT, primary screen (AID 1130).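 Note: composite of spot emission at 667 nm and signal to noise over triplicate slides.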 Particulars: 635 nm fluorescence, higher = more signal.
Focal adhesion kinase 1 (Homo sapiens), sequence (Q05397 whole entry, looked up): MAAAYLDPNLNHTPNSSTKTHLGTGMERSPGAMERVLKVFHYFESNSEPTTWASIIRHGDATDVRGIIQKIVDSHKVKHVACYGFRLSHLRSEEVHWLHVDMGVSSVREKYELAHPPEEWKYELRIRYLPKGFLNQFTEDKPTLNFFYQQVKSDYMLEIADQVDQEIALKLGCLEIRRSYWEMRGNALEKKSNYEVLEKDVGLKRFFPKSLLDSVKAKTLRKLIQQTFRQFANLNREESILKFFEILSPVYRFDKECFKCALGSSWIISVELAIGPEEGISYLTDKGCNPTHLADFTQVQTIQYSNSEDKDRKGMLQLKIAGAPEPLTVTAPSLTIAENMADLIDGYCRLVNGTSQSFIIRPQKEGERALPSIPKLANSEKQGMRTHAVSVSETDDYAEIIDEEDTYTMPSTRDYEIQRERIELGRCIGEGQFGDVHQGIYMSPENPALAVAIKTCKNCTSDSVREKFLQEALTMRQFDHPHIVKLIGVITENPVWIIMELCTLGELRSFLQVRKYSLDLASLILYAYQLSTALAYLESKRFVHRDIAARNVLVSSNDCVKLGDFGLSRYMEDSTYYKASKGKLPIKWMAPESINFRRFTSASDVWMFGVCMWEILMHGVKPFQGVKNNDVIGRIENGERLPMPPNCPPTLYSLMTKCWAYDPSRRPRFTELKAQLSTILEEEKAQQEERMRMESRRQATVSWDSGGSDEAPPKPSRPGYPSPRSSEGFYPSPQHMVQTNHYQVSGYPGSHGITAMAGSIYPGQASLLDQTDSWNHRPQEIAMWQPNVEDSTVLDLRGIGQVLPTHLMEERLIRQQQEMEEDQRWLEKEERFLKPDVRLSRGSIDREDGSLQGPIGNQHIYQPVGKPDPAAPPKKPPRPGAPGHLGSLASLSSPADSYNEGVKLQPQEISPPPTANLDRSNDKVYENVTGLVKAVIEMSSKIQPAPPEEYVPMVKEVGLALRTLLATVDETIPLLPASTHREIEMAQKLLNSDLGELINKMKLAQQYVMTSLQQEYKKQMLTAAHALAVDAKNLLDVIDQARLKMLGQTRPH
Assay [4] concerns Fibrinogen (Alexa647-labelled). In words: Alexa647-fibrinogen binding to printed small molecules – biochemical, small-molecule microarray, 635/667 nm fluorescence, artefact control for SMM control-protein annotation, profiling panel (AID 1131).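 Note: z-score merges 667 nm fluorescence with per-spot signal-to-noise over triplicate slides.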 As to conditions: fibrinogen-A647 binding fluorescence, higher = more signal.
The target in assay [5] is Follistatin (Homo sapiens) (UniProt P19883). In words: FST protein binding to printed compounds – biochemical, small-molecule microarray, 635/667 nm fluorescence, primary screen (AID 1132). Particulars: 635 nm fluorescence, higher = more signal.
Follistatin (Homo sapiens), sequence (P19883 whole entry, looked up): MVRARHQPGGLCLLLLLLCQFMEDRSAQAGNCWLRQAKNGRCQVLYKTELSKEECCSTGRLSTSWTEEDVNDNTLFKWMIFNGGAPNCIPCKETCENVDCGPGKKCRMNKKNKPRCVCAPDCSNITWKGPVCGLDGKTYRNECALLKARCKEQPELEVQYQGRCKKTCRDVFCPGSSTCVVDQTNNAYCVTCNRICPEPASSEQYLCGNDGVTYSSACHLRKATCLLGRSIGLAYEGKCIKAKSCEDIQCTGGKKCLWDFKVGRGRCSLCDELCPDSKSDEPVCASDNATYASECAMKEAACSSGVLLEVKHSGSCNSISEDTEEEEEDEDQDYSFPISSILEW
Assay [6] has as its target Fibroblast growth factor 2 (Homo sapiens) (UniProt P09038). In words: basic fibroblast growth factor binding to printed compounds – biochemical, small-molecule microarray, 635/667 nm fluorescence, primary screen (AID 1133). Particulars: FGF2, fluorescence 635/667, higher = more signal.
Assay [7] in a line: JC-1 mitochondrial potential readout, lung cancer cells – cell-based, A549, JC-1 fluorescence, basal, 24 h, 100 nL, profiling panel (AID 1138).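 Note: A549 lung adenocarcinoma cells under basal conditions with no added stimulus; test concentration not given here.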 As to conditions: higher = more signal.
In assay [8] the test system is Lefty1. In words: Lefty1 protein binding to printed compounds – biochemical, small-molecule microarray, 635/667 nm fluorescence, primary screen (AID 1139). Particulars: fluorescence 635/667, higher = more signal.
Assay [9] has as its system wheat germ agglutinin (Triticum aestivum), Alexa647-labelled. Kind of assay: Alexa647-WGA lectin binding to printed small molecules – biochemical, small-molecule microarray, 635/667 nm fluorescence, artefact control for SMM control-protein annotation, profiling panel (AID 1140).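 Note: score merges 667 nm feature emission with signal to noise over triplicate slides.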 As to conditions: WGA-A647 binding, 635 nm fluorescence, higher = more signal.
The target of assay [10] is Luciferin 4-monooxygenase (Photinus pyralis) (UniProt P08659). In words: inhibition of purified Photinus pyralis luciferase – biochemical, luminescence, purified enzyme, 2006 set, primary screen (AID 1141).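 Note: cell-free assay with purified firefly luciferase at 100 ng per well in PBS; test concentration not given here.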 As to conditions: purified firefly luciferase, SteadyGlo luminescence, 30 min; higher = more signal, called active from +8 up or from −8 down.
Luciferin 4-monooxygenase (Photinus pyralis), sequence (P08659 whole entry, looked up): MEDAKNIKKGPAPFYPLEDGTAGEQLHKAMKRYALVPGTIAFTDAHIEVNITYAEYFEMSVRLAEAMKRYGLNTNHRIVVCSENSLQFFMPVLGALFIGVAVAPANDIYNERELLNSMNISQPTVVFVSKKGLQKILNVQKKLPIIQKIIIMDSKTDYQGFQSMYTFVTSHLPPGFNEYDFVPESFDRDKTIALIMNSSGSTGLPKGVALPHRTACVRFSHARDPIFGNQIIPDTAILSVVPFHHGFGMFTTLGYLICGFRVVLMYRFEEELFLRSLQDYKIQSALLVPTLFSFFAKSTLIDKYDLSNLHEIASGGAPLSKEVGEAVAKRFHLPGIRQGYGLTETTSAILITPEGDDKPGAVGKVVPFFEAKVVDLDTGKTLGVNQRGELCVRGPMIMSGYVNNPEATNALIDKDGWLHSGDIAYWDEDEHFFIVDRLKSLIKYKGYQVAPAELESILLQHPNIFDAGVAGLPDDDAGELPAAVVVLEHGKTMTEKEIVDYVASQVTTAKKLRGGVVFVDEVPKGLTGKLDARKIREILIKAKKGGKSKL
Assay [11] has as its system Wnt5a (protein binding on small-molecule microarray). In words: small molecules binding Wnt5a protein – biophysical, small-molecule microarray, 635/667 nm fluorescence, primary screen (AID 1142).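 Note: fluorescence read at 667 nm with signal to noise per printed feature.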 Particulars: 635 nm fluorescence, higher = more signal.
A short description of assay [12]: ATP-based viability of Huh7 replicon cells – cell-based, CellTiter-Glo luminescence, basal, 48 h, cytotoxicity control for HCV replication inhibitor project, primary screen (AID 1143).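 Note: Huh7 hepatoma cells carrying a hepatitis C replication reporter with no stimulus; test concentration not given here.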 As to conditions: higher = more signal, called active from +8 up or from −8 down.
The nature of assay [13]: Pseudomonas biofilm growth suppression – PAO1 strain, BacTiter-Glo luminescence, LB-PBS, primary screen (AID 1144). As to conditions: P. aeruginosa PAO1 biofilm, 12 h, higher = more signal.
Assay [14] can be described thus: basal CRE-LacZ reporter activity in PC12 – cell-based, unstimulated, primary screen (AID 1145). As to conditions: no forskolin, luminescence, 4.5 h, higher = more signal, called active from +8 up or from −8 down.
A short description of assay [15]: forskolin-driven CRE-LacZ activity in PC12 – cell-based, CRE-LacZ reporter, forskolin-stimulated, primary screen (AID 1146).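 Note: PC12 cells with 6xCRE LacZ reporter stimulated by forskolin 10 µM; beta-galactosidase reporter signal reflecting CREB driven transcription.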 As to conditions: luminescence, 4.5 h, higher = more signal, called active from +8 up or from −8 down.
Assay [16] has as its target Streptavidin (Streptomyces avidinii) (UniProt P22629). Kind of assay: compounds binding control protein streptavidin – biophysical, small-molecule microarray, 635/667 nm fluorescence, artefact control for SMM compound annotation, primary screen (AID 1147).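 Note: signal reflects streptavidin binding to arrayed compounds as a control protein.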 As to conditions: higher = more signal.
A short description of assay [17]: probe aInhba binding on compound microarray – biochemical, small-molecule microarray, 635/667 nm fluorescence, primary screen (AID 1148).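 Note: score merges 667nm spot fluorescence with signal-to-noise for antibody binding to printed compounds.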 Particulars: higher = more signal.
The target of assay [18] is Torsin-1A (Homo sapiens) (UniProt O14656). In words: TOR1A wild-type binding on microarray – cell lysate, small-molecule microarray, lysate, 635/667 nm, primary screen (AID 1149). As to conditions: COS7 hTOR1A-WT lysate, 635 nm fluorescence, higher = more signal.
Torsin-1A (Homo sapiens), sequence (O14656 whole entry, looked up): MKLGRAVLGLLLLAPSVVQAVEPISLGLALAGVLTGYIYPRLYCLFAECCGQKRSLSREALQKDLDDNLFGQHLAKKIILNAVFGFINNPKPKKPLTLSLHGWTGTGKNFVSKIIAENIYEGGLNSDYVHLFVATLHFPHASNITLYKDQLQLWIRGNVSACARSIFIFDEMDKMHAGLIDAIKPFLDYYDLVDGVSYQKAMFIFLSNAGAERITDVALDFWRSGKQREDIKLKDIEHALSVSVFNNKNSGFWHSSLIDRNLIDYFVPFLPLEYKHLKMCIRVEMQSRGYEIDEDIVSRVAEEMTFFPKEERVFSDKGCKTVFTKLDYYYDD
The target is the same in assay [19]. In words: torsin A mutant lysate binding on microarrays – cell lysate, small-molecule microarray, COS7 lysate, 635/667 nm fluorescence, primary screen (AID 1150).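 Note: score pools 667 nm emission and signal to noise measuring lysate protein binding.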 Particulars: COS7 hTOR1A mutant lysate, 635 nm fluorescence, higher = more signal.
In assay [20] the test system is Sonic hedgehog protein (Shh). In words: Sonic hedgehog microarray binding compounds – biochemical, small-molecule microarray, 635/667 nm fluorescence, primary screen (AID 1151).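 Note: Shh protein binding to compounds spotted on small-molecule microarray slides; score combines spot fluorescence intensity with signal-to-noise across triplicate slides.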 Particulars: 635 nm fluorescence, higher = more signal.

Fibroblast growth factor 2 (Homo sapiens), sequence (P09038 whole entry, looked up): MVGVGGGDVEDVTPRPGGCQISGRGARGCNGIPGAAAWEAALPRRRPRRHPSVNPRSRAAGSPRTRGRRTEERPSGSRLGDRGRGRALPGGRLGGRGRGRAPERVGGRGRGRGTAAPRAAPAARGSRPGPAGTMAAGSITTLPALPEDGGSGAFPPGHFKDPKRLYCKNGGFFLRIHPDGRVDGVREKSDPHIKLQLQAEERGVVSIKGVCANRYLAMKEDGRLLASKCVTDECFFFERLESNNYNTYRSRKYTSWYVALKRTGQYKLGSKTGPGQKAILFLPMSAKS
Streptavidin (Streptomyces avidinii), sequence (P22629 whole entry, looked up): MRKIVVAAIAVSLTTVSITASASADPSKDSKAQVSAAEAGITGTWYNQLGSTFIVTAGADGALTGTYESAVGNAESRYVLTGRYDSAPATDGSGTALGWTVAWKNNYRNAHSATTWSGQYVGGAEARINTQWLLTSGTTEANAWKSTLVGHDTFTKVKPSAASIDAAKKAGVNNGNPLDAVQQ

On to `C#CCCCON=C1C[C@@H](O)[C@@H](O)[C@@H]2[C@@H]3C(=O)N(c4cccc(Oc5ccccc5)c4)C(=O)[C@@H]3CC[C@H]12`, for which the composite z-score in [1] was 0.247; in assay [2], -0.936; in assay [3], -0.427; in assay [4], -1.13; in assay [5], -0.446; in assay [6] it was -0.455. The composite z-score is -0.275 in [8]; 0.272 in assay [9]; -0.591 in assay [11]; -0.77 in assay [16]; -0.191 in [17]; 0.32 in assay [18]. Also, the composite z-score in [19] is 0.855; in [20] it was -1.01. The z-score in assay [7] was 0.8; in [10], 0.134 (inactive); in assay [12], -0.593 (inactive); in assay [13], 0.0591 (inactive); in assay [14] it was -0.57 (inactive); in assay [15] it was -0.236 (inactive).
On to `COC(=O)C=CCCc1coc(C=CCNC(=O)OC)n1`, for which the composite z-score in assay [1] is 0.803; in assay [2] it was -0.259; in assay [3] it was 0.256; in assay [4], 0.247; in assay [5], 1.15; in assay [6], 1.04. Further, the composite z-score in assay [8] amounted to 1.37; in assay [9], 0.0559; in [11], 0.4; in assay [16], 0.0242; in assay [17] it was 0.432; in assay [18], 0.583. Besides, the composite z-score in assay [19] came to 0.205; in assay [20] it was 1.15. Besides, the z-score was -1.15 in assay [7]; 0.122 (inactive) in assay [10]; -0.0328 (inactive) in [12]; -0.0662 (inactive) in [13]; 0.38 (inactive) in [14]; 0.702 (inactive) in assay [15].
Turning to `O=c1n(-c2ccccc2)c(=O)n2n1CC[C@@H]1C(=NOCc3ccccc3)[C@H]3O[C@H]3[C@@H](O)[C@@H]12`, the composite z-score was 0.103 in assay [1]; -0.0945 in assay [2]; 0.0844 in [3]; -0.468 in assay [4]; 0.265 in assay [5]; 0.373 in assay [6]. In addition, the composite z-score in assay [8] is 0.293; in assay [9] it was 0.0398; in [11] it was 0.18; in assay [16], -0.445; in assay [17], -0.0695; in assay [18] it was -0.614. The composite z-score in [19] was -0.315; in [20], -0.0835. Moreover, the z-score in assay [7] was 0.397; in assay [10] it was 0.0189 (inactive); in assay [12] it was 0.492 (inactive); in assay [13] it was 0.251 (inactive); in [14], -0.385 (inactive); in [15], -0.314 (inactive).
Consider `COC(=O)CC=C[C@@H](C)[C@@H](C=NOCC[C@@H]1C=C[C@H](OC(C)=O)[C@@H](COC(C)=O)O1)OC`, for which the composite z-score was -0.131 in assay [1]; 0.34 in assay [2]; 0.222 in [3]; -0.902 in assay [4]; 0.73 in assay [5]; 0.785 in [6]. In addition, the composite z-score is 0.66 in assay [8]; -0.876 in assay [9]; 0.38 in assay [11]; -0.227 in [16]; 0.0565 in [17]; 0.563 in [18]. Also, the composite z-score in [19] came out at 0.359; in [20], 0.19. Further, the z-score in assay [7] was 0.493; in [10] it was 0.177 (inactive); in [12], 0.309 (inactive); in assay [13], 0.711 (inactive); in assay [14], -0.557 (inactive); in assay [15], 0.0921 (inactive).
As for `CCOC(=O)[C@H](CC(C)C)NC(=O)CCC1CC(OC(=O)NCc2cccc3ccccc23)CC2(CCCC(COC(=O)NCCOC)O2)O1` (stereo not given in full), the composite z-score is 0.427 in assay [1]; 1.19 in assay [2]; 0.175 in assay [3]; 0.959 in assay [4]; 0.602 in assay [5]; 0.648 in [6]. Further, the composite z-score is 0.436 in assay [8]; 0.167 in assay [9]; 0.238 in assay [11]; 0.0772 in assay [16]; 0.119 in assay [17]; -0.114 in [18]. The composite z-score was 0.753 in assay [19] and 1.03 in assay [20]. For the same molecule, the z-score in assay [7] is -0.157; in assay [10], 0.561 (inactive); in assay [12], -1.3 (inactive); in assay [13], -0.656 (inactive); in assay [14] it was -0.526 (inactive); in [15], 0.389 (inactive).
